Experimental data published in PubChem BioAssay (Tox21).
Results filed as inconclusive are left out. The source made the active and inactive calls. Unless noted, calls follow the shape of the dose curve; as a rule, active = well fitted curve in the direction sought with a large enough effect in the repeat runs; inconclusive = weak or mixed curves; inactive = no such curve, though single readings can be large; an effect the other way counts as inactive or inconclusive.

Columns and labels:
[1] = A CellTox Green Cytotoxicity Assay to monitor cytotoxicity in HepG2 cells - 0 hour (AID 1224882); also: nearly all actives have a fitted effect of over 35% in size
Method in brief: (§1)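 HepG2 cells, 600/well, preincubated 5 h with CellTox Green dye, then exposed to Tox21 compounds in DMSO at 37 C for up to 40 h. Dead-cell DNA fluorescence read at the indicated time point.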

[2] = A CellTox Green Cytotoxicity Assay to monitor cytotoxicity in HepG2 cells - 32 hour (AID 1224883); also: nearly all actives have a fitted effect of over 50% in size
Method in brief: as §1

[3] = A CellTox Green Cytotoxicity Assay to monitor cytotoxicity in HEK293 cells - 8 hour (AID 1224884); also: nearly all actives have a fitted effect of over 35% in size
Method in brief: (§2)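 HEK293 cells, 600/well, were preincubated 5 hours and then exposed to compounds at 37 C for up to 40 hours. A cell-impermeant cyanine dye staining dead-cell DNA was read by fluorescence at 0, 8, 16, 24, 32 and 40 h time points.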

[4] = qHTS RealTime-Glo MT Cell Viability Assay in HepG2 cells - 16 hour (AID 1224885); also: nearly all actives have a fitted effect of over 50% in size
Method in brief: (§3)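 Tox21 10K library screened in qHTS format on HepG2 cells carrying RealTime-Glo reagents. Compounds were added after a 5 h preincubation, and the luminescent signal from continuous culture was measured repeatedly during 40 h treatment.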

[5] = qHTS RealTime-Glo MT Cell Viability Assay in HEK293 cells - 24 hour (AID 1224886); also: top concentration of the series differs between compounds; nearly all actives have a fitted effect of over 50% in size
Method in brief: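 Luminescence generated by NanoLuc from substrate produced by living HEK293 cells served as the viability signal. Each value reflects the reading at its stated time point during continuous 40 h compound exposure at 37 C.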

[6] = qHTS RealTime-Glo MT Cell Viability Assay in HEK293 cells - 8 hour (AID 1224887); also: top concentration of the series differs between compounds; nearly all actives have a fitted effect of over 50% in size
Method in brief: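 600 cells/well were plated with the nonlytic NanoLuc/prosubstrate reagent, pre-incubated 5 h, then given 23 nL of compound in DMSO. Incubation at 37 C for 40 h, with luminescence from viable-cell-reduced substrate read repeatedly from 0 h.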

[7] = A CellTox Green Cytotoxicity Assay to monitor cytotoxicity in HEK293 cells - 16 hour (AID 1224888); also: nearly all actives have a fitted effect of over 35% in size
Method in brief: as §2

[8] = qHTS RealTime-Glo MT Cell Viability Assay in HepG2 cells - 0 hour (AID 1224889); also: nearly all actives have a fitted effect of over 50% in size
Method in brief: as §3

[9] = A CellTox Green Cytotoxicity Assay to monitor cytotoxicity in HepG2 cells - 8 hour (AID 1224890); also: nearly all actives have a fitted effect of over 45% in size
Method in brief: as §1

[10] = qHTS assay to identify small molecule antagonists of the estrogen receptor alpha (ER-alpha) signaling pathway using the BG1 cell line in the presence of 0.1 nM 17-beta-estradiol - cell viability counter screen (AID 1259241); also: nearly all actives have a fitted effect of over 40% in size
Method in brief: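 Following 5 days in phenol red-free medium with charcoal-stripped serum, VM7Luc4E2 cells received test compounds alongside 0.1 nM 17beta-estradiol (final) at 37C for 22 hr. Live cells were then quantified via protease-substrate fluorescence.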

[11] = qHTS assay to identify small molecule antagonists of the androgen receptor (AR) signaling pathway using the MDA cell line in the presence of 0.5 nM R1881 - cell viability counter screen (AID 1259242); also: nearly all actives have a fitted effect of over 45% in size
Method in brief: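 MDA-kb2 cells (MMTV-luciferase, AR/GR responsive) were treated with compounds plus 0.5 nM R1881 (final) for 16 hr at 37C, 0% CO2. Viability was then read in the same wells as live-cell protease fluorescence (CellTiter-Fluor, 30 min).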

[12] = qHTS assay to identify small molecule HDAC inhibitors (AID 1259364); also: nearly all actives have a fitted effect of over 45% in size; also: potency is read from the fitted curve at half-maximal effect; as to activity change, negative = inhibition: top concentration of the series differs between compounds
Method in brief: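 Wild-type HCT-116 cells, plated overnight at 37 C, exposed to compounds 2 hr at 37 C; luminogenic HDAC-Glo substrate then added 30 min at room temperature. Luminescence reports relative endogenous class I/II HDAC activity.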

[13] = qHTS assay to identify small molecule HDAC inhibitors - cell viability counter screen (AID 1259365)
Method in brief: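 HCT-116 wild-type, overnight attachment; 2hr drug exposure, 37C; CellTiter-Glo luminescent ATP readout after 30min RT.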

[14] = qHTS assay to identify small molecule agonists of the sonic hedgehog signaling (Shh) pathway - cell viability counter screen (AID 1259366); also: nearly all actives have a fitted effect of over 50% in size
Method in brief: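 Compounds in DMSO were pin-transferred onto 3T3 Gli1-Luc cells that had settled 4hr; plates then stood 24hr at 37C and 5% CO2. One hour before the end, CellTiter-Fluor was added and fluorescence recorded.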

[15] = qHTS assay to identify small molecule agonists of the sonic hedgehog signaling (Shh) pathway (AID 1259368; calls by dose curve;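 also: NIH/3T3-derived 3T3Gli1-Luc cells carrying a stable Gli1-driven firefly luciferase reporter; series mostly up to about 92 µM; nearly all actives have a fitted effect of over 15% in size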)
Method in brief: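 NIH/3T3-derived 3T3Gli1-Luc cells with stably integrated Gli1-driven firefly luciferase, 2,000 cells/well, compounds added after 4 hr. Incubated 24 hr at 37C, 5% CO2; luminescence read after 30 min with luciferase reagent at room temperature.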

[16] = qHTS assay to identify small molecule antagonists of the sonic hedgehog signaling (Shh) pathway (AID 1259369; calls by dose curve; also: nearly all actives have a fitted effect of over 45% in size; also: potency is read from the fitted curve at half-maximal effect)
Method in brief: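 NIH/3T3-derived Gli1-Luc reporter cells plated 4 h, dosed with compound, then stimulated with conditioned medium for 24 h at 37 C. Firefly luciferase luminescence read after 30 min with detection reagent at room temperature.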

[17] = qHTS assay to identify small molecule antagonists of the sonic hedgehog signaling (Shh) pathway - cell viability counter screen (AID 1259367); also: nearly all actives have a fitted effect of over 55% in size; also: potency is read from the fitted curve at half-maximal effect
Method in brief: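 Using CellTiter-Fluor, viability of Gli1-Luc reporter 3T3 cells is read by fluorescence in the wells used for the Shh luciferase assay. Treatment lasts 23 hr with conditioned medium, then reagent 1 hr at 37C.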

[18] = qHTS assay to identify small molecule phospholipidosis (PLD) inducers (AID 1259344; active = well fitted curve in the direction sought with a large enough effect; an effect the other way counts as inactive or inconclusive)
Method in brief: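 Fluorescent phospholipid staining (LipidTOX Red) measured by automated microscopy in fixed HepG2 cells after 24 h treatment; nuclei counterstained with Hoechst 33342; amiodarone as reference inducer.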

[19] = target: Estrogen receptor (Homo sapiens) (UniProt P03372); experiment: qHTS assay to identify small molecule antagonists of the estrogen receptor alpha (ER-alpha) signaling pathway using the BG1 cell line in the presence of 0.1 nM 17-beta-estradiol (AID 1259244); also: nearly all actives have a fitted effect of over 50% in size
Method in brief: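 VM7Luc4E2 cells (endogenous full-length ER-alpha, 4×ERE-luciferase), kept 5 days in phenol red-free, charcoal-stripped FBS medium; 4,000 cells/well. Compounds added with 0.1 nM (final) 17beta-estradiol, 22 hr at 37C; luminescence read with ONE-Glo after 30 min.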
% is scaled to controls: 0 for no effect and ±100 for the full control effect.

Estrogen receptor (Homo sapiens), sequence (P03372 whole entry, looked up): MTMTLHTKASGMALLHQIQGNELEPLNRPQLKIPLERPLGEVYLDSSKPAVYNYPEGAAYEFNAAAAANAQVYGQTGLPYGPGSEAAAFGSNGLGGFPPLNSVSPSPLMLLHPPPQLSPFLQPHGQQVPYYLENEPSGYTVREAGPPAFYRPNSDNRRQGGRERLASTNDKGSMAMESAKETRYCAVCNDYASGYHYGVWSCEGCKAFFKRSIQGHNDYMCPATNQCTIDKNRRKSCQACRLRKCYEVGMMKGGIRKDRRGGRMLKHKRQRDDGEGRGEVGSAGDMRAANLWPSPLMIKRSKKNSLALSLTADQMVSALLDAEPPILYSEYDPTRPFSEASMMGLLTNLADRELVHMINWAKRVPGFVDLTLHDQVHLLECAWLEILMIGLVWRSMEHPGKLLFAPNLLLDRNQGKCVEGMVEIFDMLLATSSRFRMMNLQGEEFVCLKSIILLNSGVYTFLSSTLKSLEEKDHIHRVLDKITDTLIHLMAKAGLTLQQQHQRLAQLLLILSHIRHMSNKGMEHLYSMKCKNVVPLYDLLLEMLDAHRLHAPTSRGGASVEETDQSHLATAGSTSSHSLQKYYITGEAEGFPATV

NC(Cc1ccc(F)cc1)C(=O)O (configuration not stated)
inactive: cytotoxicity [1] -0.531% [at 6.97 µM] | cytotoxicity increase [2] 8.52% [at 6.97 µM] | cytotoxicity increase [3] 17.5% [at 6.97 µM] | activity change, negative = cytotoxic [4] 2.23% [at 6.97 µM] | activity change, negative = cytotoxicity [5] -0.156% [at 6.97 µM] | activity change, negative = cytotoxicity [6] 1.39% [at 6.97 µM] | activity change [7] 17.7% [at 6.97 µM, stronger effect = higher value] | activity change, negative = cytotoxicity [8] 18.9% [at 6.97 µM] | cytotoxicity increase [9] 1.46% [at 6.97 µM] | activity change, negative = cytotoxicity [10] 0.956% [at 8.39 µM] | viability change, negative = cytotoxic [11] 3.8% [at 8.39 µM] | activity change, negative = inhibition [12] -2.41% [at 8.39 µM] | activity change, negative = cytotoxicity [13] 4.97% [at 8.39 µM] | viability change, negative = cytotoxic [14] -12.8% [at 8.39 µM] | activity change [15] 0.322% [at 8.39 µM, stronger effect = higher value] | activity change, negative = inhibition [16] -11.4% [at 8.39 µM]

O=C1CCCCC1C1CCCCC1 (configuration not stated)
inactive: Potency [1] | Potency [2] | Potency [3] | outcome [4] | Potency [5] | Potency [6] | Potency [7] | Potency [8] | Potency [9] | Potency [10] | outcome [11] | Potency [12] | outcome [13] | Potency [14] | Potency [17] | Potency [15] | Potency [16]

Cc1ccc([N+](=O)[O-])c(N)c1
active: Potency [16] 18.9 µM
inactive: Potency [1] | Potency [2] | Potency [3] | outcome [4] | Potency [5] | Potency [6] | Potency [7] | Potency [8] | Potency [9] | outcome [11] | Potency [12] | outcome [13] | Potency [15]

CCCCCCCCCC/C=C/C#N
inactive: Potency [1] | Potency [2] | Potency [3] | outcome [4] | Potency [5] | Potency [6] | Potency [7] | Potency [8] | Potency [9] | Potency [10] | outcome [11] | Potency [12] | outcome [13] | Potency [14] | Potency [17]

CCCCC(CC)COC(=O)COc1cc(Cl)c(Cl)cc1Cl (configuration not stated)
inactive: Potency [1] | Potency [2] | Potency [3] | outcome [4] | Potency [5] | Potency [6] | Potency [7] | Potency [8] | Potency [9] | Potency [10] | outcome [11] | Potency [12] | outcome [13] | Potency [14] | Potency [17] | Potency [16]

CCc1nnc(NS(=O)(=O)c2ccc(N)cc2)s1
inactive: Potency [1] | Potency [2] | Potency [3] | outcome [4] | Potency [5] | Potency [6] | Potency [7] | Potency [8] | Potency [9] | Potency [10] | outcome [11] | outcome [18] | Potency [12] | outcome [13] | Potency [14] | Potency [17] | Potency [15] | Potency [16]

NCCC(O)(P(=O)(O)O)P(=O)(O)O
inactive: Potency [1] | Potency [2] | Potency [3] | outcome [4] | Potency [5] | Potency [6] | Potency [7] | Potency [8] | Potency [9] | Potency [10] | outcome [11] | outcome [18] | Potency [12] | outcome [13] | Potency [14] | Potency [17] | Potency [15] | Potency [16]

Cc1ccc(C)c(N)c1
inactive: Potency [1] | Potency [2] | Potency [3] | outcome [4] | Potency [5] | Potency [6] | Potency [8] | Potency [9] | Potency [10] | outcome [11] | Potency [19] | Potency [12] | outcome [13] | Potency [14] | Potency [17] | Potency [15] | Potency [16]

Cc1nnc(SCC2=C(C(=O)O)N3C(=O)[C@@H](NC(=O)Cn4cnnn4)[C@H]3SC2)s1
inactive: Potency [1] | Potency [2] | Potency [3] | outcome [4] | Potency [5] | Potency [6] | Potency [7] | Potency [8] | Potency [9] | Potency [10] | outcome [11] | outcome [18] | Potency [12] | outcome [13] | Potency [14] | Potency [17] | Potency [15] | Potency [16]

CC1CN(c2ccccc2)NC1=O (configuration not stated)
inactive: Potency [1] | Potency [2] | Potency [3] | outcome [4] | Potency [5] | Potency [6] | Potency [7] | Potency [8] | Potency [9] | Potency [10] | outcome [11] | outcome [13] | Potency [14] | Potency [17] | Potency [15] | Potency [16]
active: Potency [12] 24.3 µM

CCC(=O)Nc1ccc(O)cc1
inactive: Potency [1] | Potency [2] | Potency [3] | outcome [4] | Potency [5] | Potency [6] | Potency [7] | Potency [8] | Potency [9] | Potency [10] | outcome [11] | outcome [18] | Potency [12] | outcome [13] | Potency [14] | Potency [17] | Potency [15] | Potency [16]

CC(C)NC[C@@H](O)COc1cccc2ccccc12
inactive: Potency [1] | Potency [2] | Potency [3] | outcome [4] | Potency [5] | Potency [6] | Potency [7] | Potency [8] | Potency [9] | Potency [10] | outcome [11] | outcome [18] | Potency [12] | outcome [13] | Potency [14] | Potency [17] | Potency [15] | Potency [16]

ClC(Cl)Cl
active: Potency [17] 42.9 µM
inactive: Potency [1] | Potency [2] | Potency [3] | outcome [4] | Potency [5] | Potency [6] | Potency [7] | Potency [8] | Potency [9] | Potency [10] | outcome [11] | outcome [18] | Potency [12] | outcome [13] | Potency [15]

CCCCN1C[C@H](O)[C@@H](O)[C@H](O)[C@H]1CO
inactive: Potency [1] | Potency [2] | Potency [3] | outcome [4] | Potency [5] | Potency [6] | Potency [7] | Potency [8] | Potency [9] | Potency [10] | outcome [11] | outcome [18] | Potency [12] | outcome [13] | Potency [14] | Potency [17] | Potency [15] | Potency [16]

Cc1c[nH]c(=S)[nH]c1=O
inactive: Potency [1] | Potency [2] | Potency [3] | outcome [4] | Potency [5] | Potency [6] | Potency [8] | Potency [9] | Potency [10] | outcome [11] | Potency [19] | Potency [12] | outcome [13] | Potency [14] | Potency [17] | Potency [16]
